A1 inh: inhibitors of the anti-apoptotic protein A1, read as caspase activation; MEF A1-2A-BIM cells, Caspase-Glo 3/7 luminescence, 3 h; percent of clofoctol response, vehicle zero; caspase activation, % (concentration not given with the values); 330,000 tested, 0.066% active; AID 2462;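 active = over half of replicate activation scores above 10%, or exactly half above 10 with the replicate mean above 10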
H9c2 TAG inh: reduces triacylglycerol accumulation in H9c2 cells; Nile Red lipid (TAG) fluorescence; cells loaded with 200 µM oleic acid; inhibition, % at 12.5 µM; 230,000 tested, 0.66% active; AID 651582;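 active = pattern-corrected inhibition of lipid staining of at least 50% with the nuclear-stain viability signal not falling by more than 50%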;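 note: 0% = DMSO wells and 100% = triacsin C control wells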
GC-A act: GC-A (human) enzyme activation | P16066 | HEK293 GC-A cells, cGMP TR-FRET, EC30 ANP; 0% at EC30 ANP, 100% saturating ANP | activation, % at 10 µM | 370,000 tested, 0.14% active; in the data active = activation above about 40%
NPR2 activator: GC-B (human) receptor activation; P20594; HEK293-GC-B cells, CNP EC30, cGMP TR-FRET; 0% at EC30 CNP, 100% saturating CNP; 370,000 tested, 0.11% active; activation, % at 10 µM;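 active = activation at 10 µM reaching about 35% in either raw or pattern-adjusted values, limit read from the data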
Target sequence (P20594 whole entry, looked up): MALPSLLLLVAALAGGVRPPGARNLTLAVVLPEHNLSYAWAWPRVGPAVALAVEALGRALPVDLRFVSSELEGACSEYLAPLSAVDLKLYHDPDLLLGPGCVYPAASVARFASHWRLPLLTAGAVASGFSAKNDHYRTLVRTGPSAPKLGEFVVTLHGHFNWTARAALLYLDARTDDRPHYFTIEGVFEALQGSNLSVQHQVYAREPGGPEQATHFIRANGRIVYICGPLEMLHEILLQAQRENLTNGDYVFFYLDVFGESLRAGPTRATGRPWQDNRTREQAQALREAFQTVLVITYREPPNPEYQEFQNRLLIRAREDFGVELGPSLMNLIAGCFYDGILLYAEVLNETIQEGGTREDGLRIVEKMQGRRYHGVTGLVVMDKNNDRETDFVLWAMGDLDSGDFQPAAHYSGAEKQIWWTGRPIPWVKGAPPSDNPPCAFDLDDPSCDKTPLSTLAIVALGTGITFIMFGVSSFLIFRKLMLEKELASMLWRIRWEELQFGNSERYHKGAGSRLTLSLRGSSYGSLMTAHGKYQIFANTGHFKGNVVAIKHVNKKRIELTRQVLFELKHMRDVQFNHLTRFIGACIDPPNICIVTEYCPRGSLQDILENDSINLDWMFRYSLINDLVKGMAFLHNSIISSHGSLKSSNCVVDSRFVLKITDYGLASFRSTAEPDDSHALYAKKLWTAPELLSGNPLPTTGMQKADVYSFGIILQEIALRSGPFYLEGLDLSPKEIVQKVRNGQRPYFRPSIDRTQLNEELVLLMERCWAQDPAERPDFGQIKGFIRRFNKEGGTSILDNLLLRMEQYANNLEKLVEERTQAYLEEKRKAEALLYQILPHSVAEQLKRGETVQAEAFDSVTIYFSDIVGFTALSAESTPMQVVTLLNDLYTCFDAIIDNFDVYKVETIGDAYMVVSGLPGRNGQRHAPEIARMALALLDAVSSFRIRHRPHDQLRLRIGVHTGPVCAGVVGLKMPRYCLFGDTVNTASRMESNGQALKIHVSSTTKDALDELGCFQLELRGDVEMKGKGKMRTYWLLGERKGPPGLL
HSV replic up: increases HSV replication in cells; HSV replication augmentation in cells, fold increase; 220,000 tested, 0.005% active; maximum fold increase; AID 1956; in the data active = maximum fold increase above about 1.5; tested in PC3 cells
Efflux pump mplx: inhibitors of Candida antifungal efflux pumps expressed in yeast; S. cerevisiae Candida pump triplex, Nile Red efflux; inhibition, % at 10 µM; 330,000 tested, 0.44% active;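 active = plate passing quality check with inhibition over a set limit, or well fluorescence over plate mean plus 4 SD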;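 note: Nile Red retained in pooled yeast measured as flow cytometry median fluorescence; 0% = buffer negative control and 100% = Enniatin B positive control; higher means more Nile Red kept so more efflux inhibition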
Yeast cmpd fluor: counter-screen for efflux pump inhibitors: compound fluorescence; shares compounds with Efflux pump mplx; fluorescence ratio to DMSO, % at 10 µM; 1,700 tested, 4% active; S. cerevisiae AD/pABC3, flow cytometry;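 active = fluorescence ratio to DMSO above its plate's cutoff, the plate mean ratio plus 5 SD, cut at about 210% in these data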;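 note: unstained yeast with no Nile Red so the signal is compound autofluorescence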
CaMdr1 efflux inh: inhibitors of Candida albicans Mdr1 efflux pump; shares compounds with Efflux pump mplx; S. cerevisiae AD/CaMDR1, Nile Red efflux, flow cytometry; inhibition, % at 10 µM; 1,700 tested, 1% active; in the data active = inhibition above about 26%;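 note: 0% = DMSO vehicle and 100% = reference inhibitor; higher means more Nile Red retained so more efflux inhibition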
Cdr2 pump inh: blocks the Candida albicans Cdr2 efflux pump in yeast; shares compounds with Efflux pump mplx; S. cerevisiae AD/CaCDR2, Nile Red retention, flow cytometry; Nile Red retention ratio vs DMSO, % at 10 µM; 1,700 tested, 4% active; AID 588520; in the data active = Nile Red retention ratio vs DMSO above about 190%;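 note: higher ratio means more blocking of Cdr2 efflux of the dye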
CaCdr1 efflux inh: Candida Cdr1 efflux pump inhibition; shares compounds with Efflux pump mplx; S. cerevisiae AD/CaCDR1, Nile Red efflux, flow cytometry; inhibition, % at 10 µM; 1,700 tested, 1% active; AID 588522;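 active = inhibition above the screen-wide mean plus twice its standard deviation, cut at about 32% in these data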
* = called active by the depositor; ! = a repeat was not active. The list is not random: actives were taken first. Their share in the collection is about 1%.

For COc1ccc2c(CN3CC=C(c4ccccc4)CC3)cc(=O)oc2c1 the results were A1 inh 0, H9c2 TAG inh 1, GC-A act -1, NPR2 activator -1, HSV replic up inactive and Efflux pump mplx 0.
For COc1ccc2c(c1)/C(=C/c1cnc[nH]1)C(=O)N2 the results were A1 inh 0, H9c2 TAG inh 48, GC-A act -10, NPR2 activator -14, Efflux pump mplx 0.8*, Yeast cmpd fluor 106, CaMdr1 efflux inh 0, Cdr2 pump inh 93 and CaCdr1 efflux inh 0.
For CC1=CC(=O)OC2CC3OC4C[C@@H](C)C5OC6CC7O[C@]8(C)C/C=C\C9OC%10CC%11OC(CC(C)CO)CC(O)[C@]%11(C)OC%10CC9OC8C[C@]7(C)O[C@]6(C)CCC5OC4C[C@]3(C)OC12 (stereo partly specified) the results were A1 inh 1, H9c2 TAG inh 23, GC-A act 3, NPR2 activator 3, HSV replic up inactive, Efflux pump mplx 1.4*, Yeast cmpd fluor 105, CaMdr1 efflux inh 0, Cdr2 pump inh 106 and CaCdr1 efflux inh 1.
Screening CCN(CC)c1ccc(/C=C2\C(=O)NC(=O)N(Cc3ccco3)C2=O)cc1 returned A1 inh 0, GC-A act 15, NPR2 activator 2, HSV replic up inactive, Efflux pump mplx 0.5*, Yeast cmpd fluor 82, CaMdr1 efflux inh 0, Cdr2 pump inh 102 and CaCdr1 efflux inh 0.
Screening O=C1NC(=O)C(CCc2ccncc2)(CCc2ccncc2)C(=O)N1C1CCCCC1 returned A1 inh -1, H9c2 TAG inh 1, GC-A act -13, NPR2 activator -6, HSV replic up inactive, Efflux pump mplx 1.0*, Yeast cmpd fluor 77, CaMdr1 efflux inh 0, Cdr2 pump inh 121 and CaCdr1 efflux inh 0.
Screening O=c1[nH]c(=O)n(CC2CCCO2)c(O)c1/C=C1\C=Nc2ccccc21 (stereo unspecified) returned A1 inh -1, H9c2 TAG inh 5, GC-A act 3, NPR2 activator -6, HSV replic up inactive, Efflux pump mplx 2.6*!, Yeast cmpd fluor 103, CaMdr1 efflux inh 0, Cdr2 pump inh 89 and CaCdr1 efflux inh 0.
OC1CN2CCC(O)C2C(O)C1O (stereo unspecified) was read as GC-A act 1 and NPR2 activator 2.
`CC(c1ccccc1)n1cc(C(=O)NC2CCCC2)nn1` (stereo unspecified) gave GC-A act 3 and NPR2 activator 7.
Screening c1ccc(Cn2nnnc2C2CN=C(c3ccccc3)c3ccccc3N2)cc1 (stereo unspecified) returned GC-A act -16 and NPR2 activator -23.
`Cc1ccc(-c2cc(-c3ccccc3)cc(-c3ccccc3)[n+]2-c2ccccc2)cc1` gave A1 inh 0, H9c2 TAG inh 48, GC-A act -8, NPR2 activator -8 and Efflux pump mplx 0.
CCc1ccc2c(CN3CC=C(c4ccccc4)CC3)cc(=O)oc2c1 was read as A1 inh 1, GC-A act -5, NPR2 activator -2, HSV replic up inactive, Efflux pump mplx 10*, Yeast cmpd fluor 107, CaMdr1 efflux inh 0, Cdr2 pump inh 101 and CaCdr1 efflux inh 0.
CCN(CC)C(=O)c1ccc(NC(=O)COc2ccc([N+](=O)[O-])cc2Cl)cc1 was read as A1 inh 0, GC-A act 2, NPR2 activator -1, HSV replic up inactive, Efflux pump mplx 19*, Yeast cmpd fluor 116, CaMdr1 efflux inh 0, Cdr2 pump inh 119 and CaCdr1 efflux inh 0.
For c1ccc2c(c1)[nH]c1cnccc12 the results were A1 inh 0, H9c2 TAG inh 1, GC-A act 5, NPR2 activator 0, HSV replic up inactive and Efflux pump mplx 0.
C=C[C@H]1CN2CC[C@H]1C[C@H]2[C@H](O)c1ccnc2ccccc12 was read as A1 inh -1, H9c2 TAG inh -16, GC-A act 1, NPR2 activator -3 and Efflux pump mplx 0.
Screening O=C(CCN1CCCCC1)Nc1ccc(Br)cc1C(=O)c1ccccc1 returned A1 inh -1, GC-A act -8, NPR2 activator -9, Efflux pump mplx 1.4*, Yeast cmpd fluor 102, CaMdr1 efflux inh 0, Cdr2 pump inh 112 and CaCdr1 efflux inh 0.
Screening Cc1c2ccncc2c(C)c2c1[nH]c1ccccc12 returned A1 inh 0, H9c2 TAG inh -28, HSV replic up inactive, Efflux pump mplx 5.6*, Yeast cmpd fluor 118, CaMdr1 efflux inh 0, Cdr2 pump inh 96 and CaCdr1 efflux inh 0.
Screening O=C(NCCN1CCC2(CC1)C(=O)NCN2c1ccccc1)c1ccc(F)c(F)c1 returned GC-A act -4 and NPR2 activator -11.
Screening CCN(CC)c1ccc(/C=C2/C(=O)NC(=O)N(CC3CCCO3)C2=O)cc1 (stereo unspecified) returned A1 inh -1, H9c2 TAG inh 8, GC-A act 19, NPR2 activator 8, HSV replic up inactive and Efflux pump mplx 0.
`C=CC1CN2CCC1CC2c1[nH]c2ccccc2c1CCO` (stereo unspecified) gave A1 inh 0, GC-A act -2, NPR2 activator 4, HSV replic up inactive, Efflux pump mplx 13*, Yeast cmpd fluor 89, CaMdr1 efflux inh 0, Cdr2 pump inh 97 and CaCdr1 efflux inh 0.
For Cc1ccc(-c2cc(-c3ccc(C)cc3)[n+](-c3ccccc3)c(-c3ccc(C)cc3)c2)cc1 the results were A1 inh -1, H9c2 TAG inh 21, Efflux pump mplx 34*, Yeast cmpd fluor 105, CaMdr1 efflux inh 20, Cdr2 pump inh active and CaCdr1 efflux inh 15.
`CC(C)(C)n1nnnc1C1CN=C(c2ccccc2)c2cc(Cl)ccc2N1` (stereo unspecified) gave GC-A act -4 and NPR2 activator -8.

Assay outcomes as filed in PubChem.
